Data from PubChem BioAssay AID1159580 (chemical genetic matrix, 2015).
Values joined by “and” are separate entries in the source; they are usually repeats but may differ in a detail not shown here. Equal entries are not always repeated. Among all 5,500 compounds or so, about 2,000 (36%) were called active. Inconclusive results (about 18%) are left out. Rule as the data show it: active = normalized growth mostly below about 0.91 (no sharp cut-off); inconclusive = no clear call, values can overlap the other calls; inactive = mostly above about 0.92. The list shows a part of the results.

Assay: chemical genetic growth profiling, strain panel (AID 1159580);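 also: tested at 20 µM; growth read once vehicle control cultures reached saturation at 30 °C; 1 = growth at the plate median or of vehicle wells; lower values mean less growth of the strain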
Settings: S. cerevisiae deletion strains, growth OD

Measured: normalized growth

O=c1[nH]cnc2nc[nH]c12
inactive: locus YAL021C, strain ccr4, hits give low values 1.04 | locus YAL026C, strain drs2, hits give low values 1.02 | locus YAL030W, strain snc1, hits give low values 1.03 | locus YBL061C, strain skt5, hits give low values 1.02 | locus YBR009C, strain hhf1, hits give low values 1.01 | locus YBR021W, strain FUR4, hits give low values 0.972 | locus YBR023C, strain chs3, hits give low values 1.01 | locus YBR171W, strain sec66, hits give low values 1.04 | locus YBR229C, strain ROT2, hits give low values 0.992 | locus YBR231C, strain swc5, hits give low values 1.02 | locus YBR279W, strain paf1, hits give low values 1.01 | locus YCL011C, strain gbp2, hits give low values 1.03 | locus YCL016C, strain dcc1, hits give low values 1.01 | locus YCL029C, strain bik1, hits give low values 0.977 | locus YCL061C, strain MRC1, hits give low values 1.01 | locus YCL069W, strain vba3, hits give low values 1.01 | locus YCR088W, strain abp1, hits give low values 1.02 | locus YDL005C, strain med2, hits give low values 1.02 | locus YDL035C, strain GPR1, hits give low values 1.01 | locus YDL040C, strain nat1, hits give low values 1 | locus YDL074C, strain BRE1, hits give low values 0.986 | locus YDL101C, strain DUN1, hits give low values 0.999 | locus YDL134C, strain PPH21, hits give low values 1 | locus YDL185W, strain tfp1, hits give low values 0.979 | locus YDL192W, strain arf1, hits give low values 0.994 | locus YDR001C, strain nth1, hits give low values 1.01 | locus YDR069C, strain doa4, hits give low values 1.04 | locus YDR101C, strain arx1, hits give low values 0.973 | locus YDR137W, strain rgp1, hits give low values 1.07 | locus YDR150W, strain NUM1, hits give low values 1 | locus YDR159W, strain sac3, hits give low values 1.03 | locus YDR162C, strain NBP2, hits give low values 1.04 | locus YDR195W, strain ref2 1.01 | locus YDR297W, strain sur2, hits give low values 1.04 | locus YDR318W, strain mcm21, hits give low values 0.984 | locus YDR334W, strain swr1, hits give low values 1.03 | locus YDR335W, strain msn5, hits give low values 1.02 | locus YDR388W, hits give low values 0.983 | locus YDR392W, strain spt3, hits give low values 1.01 | locus YDR502C, strain sam2, hits give low values 1 | locus YEL003W, strain gim4, hits give low values 1.01 | locus YEL037C, strain rad23, hits give low values 1.01 | locus YEL061C, strain CIN8 (second series), hits give low values 1.02 | locus YEL061C, strain CIN8, hits give low values 1 | locus YER015W, strain faa2, hits give low values 1.01 | locus YER016W, strain bim1, hits give low values 1.02 | locus YER110C, hits give low values 0.969 | locus YER111C, strain swi4, hits give low values 1.02 | locus YER155C, strain BEM2 (second series), hits give low values 1.02 | locus YER155C, strain BEM2, hits give low values 0.992 | locus YER167W, strain BCK2, hits give low values 0.982 | locus YFR010W, strain ubp6, hits give low values 1.03 | locus YGL078C, strain dbp3, hits give low values 0.986 | locus YGL086W, strain mad1, hits give low values 0.955 | locus YGL167C, strain pmr1, hits give low values 1.02 | locus YGL173C, strain kem1, hits give low values 1.03 | locus YGL227W, strain vid30, hits give low values 1.01 | locus YGL240W, strain doc1, hits give low values 1.01 | locus YGL248W, strain PDE1, hits give low values 1.01 | locus YGL253W, strain hxk2, hits give low values 1.02 | locus YGR135W, strain pre9, hits give low values 1.01 | locus YGR252W, strain gcn5, hits give low values 1.09 | locus YHR013C, strain ard1, hits give low values 1.05 | locus YHR027C, strain rpn1, hits give low values 1.01 | locus YHR030C, strain SLT2, hits give low values 0.989 and 1.05 | locus YHR079C, strain IRE1 (second series), hits give low values 0.975 | locus YHR079C, strain IRE1, hits give low values 1.02 | locus YHR094C, strain hxt1, hits give low values 0.974 | locus YHR129C, strain ARP1, hits give low values 0.996 | locus YHR142W, strain chs7, hits give low values 1.02 | locus YHR200W, strain rpn10, hits give low values 0.998 | locus YIL066C, strain RNR3, hits give low values 0.998 | locus YIL073C, strain SPO22, hits give low values 0.963 | locus YIL125W, strain kgd1, hits give low values 0.972 | locus YIR030C, strain dcg1, hits give low values 0.989 | locus YJL092W, strain hpr5, hits give low values 1.02 | locus YJL095W, strain BCK1 (second series), hits give low values 1.01 | locus YJL095W, strain BCK1, hits give low values 1.02 and 1.01 | locus YJL115W, strain asf1, hits give low values 1.02 | locus YJL129C, strain trk1, hits give low values 1.03 | locus YJL134W, strain LCB3, hits give low values 0.994 | locus YJL154C, strain vps35, hits give low values 1.02 | locus YJL164C, strain tpk1, hits give low values 1.01 | locus YJL166W, strain qcr8, hits give low values 1.01 | locus YJL168C, strain set2, hits give low values 0.977 | locus YJL187C, strain SWE1 (second series), hits give low values 1.01 | locus YJL187C, strain SWE1, hits give low values 1.02 | locus YJR043C, strain POL32, hits give low values 1.03
